An excerpt weighted towards active compounds, which were near 1.5% of everything screened.
FAK inh = inhibitors of human focal adhesion kinase | Q05397 | biochemical FAK kinase activity assay | inhibition, %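 (tested at 7 µM)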 | 97,000 tested, 0.84% active | AID 727; in the data active means inhibition above about 19%
PLK1 inh = blocks human PLK1 kinase activity | inhibition, % at 10 µM | 97,000 tested, 0.53% active | recombinant PLK1 kinase, TR-FRET peptide phosphorylation | P53350;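 active means inhibition of 50% or more in the single-concentration screen; inactive means inhibition below 50%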
JNK3 blocker = blocks human JNK3 kinase activity. P53779. purified JNK3 kinase activity, HTS. inhibition, % at 8 µM. 60,000 tested, 0.61% active; in the data active means inhibition above about 17%
Target sequence (P53779 whole entry, looked up): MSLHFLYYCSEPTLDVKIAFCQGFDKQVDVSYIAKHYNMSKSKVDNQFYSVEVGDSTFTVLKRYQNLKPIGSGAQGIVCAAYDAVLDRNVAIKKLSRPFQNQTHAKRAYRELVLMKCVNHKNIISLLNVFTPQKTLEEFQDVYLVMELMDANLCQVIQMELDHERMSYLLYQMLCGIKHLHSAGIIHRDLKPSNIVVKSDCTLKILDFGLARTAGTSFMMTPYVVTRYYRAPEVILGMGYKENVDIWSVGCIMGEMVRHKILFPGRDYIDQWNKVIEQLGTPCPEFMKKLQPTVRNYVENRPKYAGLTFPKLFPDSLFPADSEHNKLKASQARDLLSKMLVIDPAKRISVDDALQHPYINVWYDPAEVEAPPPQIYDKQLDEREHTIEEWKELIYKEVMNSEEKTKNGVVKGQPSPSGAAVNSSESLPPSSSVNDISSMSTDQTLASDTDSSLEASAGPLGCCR
PKA inh = inhibitors of human protein kinase A; AID 524; 65,000 tested, 0.1% active; PKA Kemptide phosphorylation, Kinase-Glo ATP luminescence; P17612; inhibition, % at 6 µM;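 active means inhibition above the screen-wide mean inhibition plus 3 SD, cut at about 21% in these data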
Plk1 PBD FP = inhibitors of human Plk1 polo box domain binding; Plk1 PBD phosphopeptide binding, fluorescence polarization; inhibition, %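 (tested at about 20 µM)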; 97,000 tested, 0.13% active; in the data active means inhibition above about 34%, passing the limit was not always enough
ROCK2 blocker = inhibitors of human Rho kinase 2; 60,000 tested, 0.35% active; inhibition, % at 6 µM; O75116; AID 604; purified ROCK2, Kinase-Glo ATP depletion luminescence;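 active means inhibition above the screen-wide mean inhibition plus 3 SD, cut at about 18% in these data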
Numbers stand for hits; i = inactive; nt = no result shown.

SMILES	FAK inh	PLK1 inh	JNK3 blocker	PKA inh	Plk1 PBD FP	ROCK2 blocker
O=C(Cc1ccccc1)Nc1c2c(nn1-c1cccc(Cl)c1)CS(=O)(=O)C2	i	65.6	nt	i	i	nt
Cc1nnc(Sc2nc3c(c(=O)[nH]c(=O)n3C)n2Cc2ccccc2Cl)s1	nt	nt	i	i	nt	i
O=C(CSc1nc2ccccc2c(=O)n1CCCC(=O)N1CCCC1)NCc1ccco1	i	i	nt	i	i	nt
C/C(CC1CC2=C(CC1(C)C)C(C)(C)CCC2)=N\NC(N)=S (stereo not given)	i	i	nt	nt	i	nt
CCN(CC)S(=O)(=O)c1ccc(NC2c3ccccc3C(=O)N2Cc2ccc3c(c2)OCO3)cc1 (stereo not given)	i	66.2	i	i	i	i
CCn1c(SCC(=O)Nc2ccc(Cl)cc2)nnc1C1CC1	nt	nt	21.8	i	nt	i
COc1cc(OC)cc(C(=O)NNC(=O)NC2CCCCC2)c1	i	i	nt	nt	i	nt
Cc1ccc2nc(NC(=O)C(NS(=O)(=O)c3cccc4nsnc34)C(C)C)sc2c1 (stereo not given)	i	i	nt	nt	i	nt
S=c1[nH]nc(-c2cccnc2)o1	i	i	i	i	i	i
O=C1NC(=O)c2c(NC(=O)C3CCCO3)cccc21 (stereo not given)	i	i	21.2	i	i	i
COC(=O)c1c(C#N)c(N)nc2c1CCCC2	i	i	19.0	i	i	i
CCOc1ccc(C2CC(=O)NC3=C2C(=O)CCC3)cc1 (stereo not given)	i	i	44.9	i	i	i
CC(=O)c1cccc(NC(=O)NCc2ccccn2)c1	i	i	i	i	i	i
CC1CCN(c2cc(N3CCC(C)CC3)c([N+](=O)[O-])cc2/C=C(\C#N)c2nn(-c3ccccc3)c(N)c2C#N)CC1	i	55.4	nt	nt	i	nt
Cc1nc(-c2ccccc2)sc1-c1nc(-c2ccncc2)ncc1S(=O)(=O)c1ccccc1	i	i	nt	nt	i	nt
Cc1ccc2nc(NC3=NCN(Cc4ccccc4)CN3)nc(C)c2c1	nt	nt	i	i	nt	i
Cc1ccc2c(C)nc(NC3=NCN(Cc4ccccc4)CN3)nc2c1	nt	nt	40.4	i	nt	i
Cc1ccc(C)c(N2CCN(S(=O)(=O)c3c(C)noc3/C=C/N(C)C)CC2)c1	i	i	i	i	i	i
O=C(CCN1CCN(c2ccc(Cl)cc2)CC1)Nc1nccs1	i	61.8	nt	nt	i	nt
N#Cc1cccc(NC(=O)CSc2ccccc2)c1	i	i	i	i	i	18.6
O=C(NC1CCCC1)c1cccnc1N1CCCCCC1	i	i	33.7	i	i	i
O=C1c2ccccc2C(Nc2ccc3c(c2)OCCO3)N1Cc1ccc2c(c1)OCO2 (stereo not given)	i	i	i	i	i	i
CCN1C(=O)/C(=c2/s/c(=C3\SC(C)=C(C)N3CC)c(=O)n2CC)N(c2ccccc2)C1=S	i	i	nt	nt	i	nt
COc1cc(NCCCC(C)N)c2ncccc2c1 (stereo not given)	25.6	i	i	i	i	i
CCOc1nc(Nc2ccc(-c3nc4ccccc4o3)cc2)nc(N2CCOCC2)n1	nt	nt	i	i	nt	i
SMILES	FAK inh	PLK1 inh	JNK3 blocker	PKA inh	Plk1 PBD FP	ROCK2 blocker
CCC1CCCCN1c1nc(-c2ccncc2)nc2ccccc12 (stereo not given)	i	i	i	61.5	i	i
CCOC(=O)N1CCC(NC(=O)C2CCN(C(=O)N3CCOc4ccccc43)CC2)CC1	i	54.5	nt	i	i	nt
Cc1ccccc1NC(=O)CSc1nc(N)c(C#N)cc1C#N	i	i	i	i	i	i
COC1(OC)N=C(N)C2(C#N)C(c3ccc(C)cc3)C12C#N (stereo not given)	i	i	i	i	i	i
O=c1cc(/C=C/c2ccccc2)oc2ccccc12	i	i	nt	nt	i	nt
CCOC(=O)N1CCC(NC(=O)C2CCCN(C(=O)N3CCOc4ccccc43)C2)CC1 (stereo not given)	nt	nt	i	i	nt	i
COc1ccc(OCC(=O)NNc2c3ccccc3nc3ccccc23)cc1	i	i	nt	nt	i	nt
O=C(CCN1CCCCC1)Nn1c(=S)[nH]c2ccccc2c1=O	i	i	i	i	i	i
CN1CCc2c(sc3c2c(=O)n(-c2ccccc2)c2nnc(SCc4ccccc4F)n32)C1	nt	nt	i	i	nt	i
Cc1noc(C)c1Cn1nc(C(=O)O)c2ccccc2c1=O	i	51.4	i	i	i	i
OC(COc1c(Cl)cc(Cl)cc1Cl)CN1CCCCC1 (stereo not given)	i	54.2	i	i	i	i
COC1(OC)N=C(N)C2(C#N)C(c3ccc4c(c3)OCO4)C12C#N (stereo not given)	i	i	19.9	i	i	28.9
COc1cc(NS(=O)(=O)c2ccc(C)cc2)c2ncccc2c1	nt	nt	i	i	nt	i
S=c1sc2c(N3CCOCC3)ncnc2n1-c1ccccc1	i	61.6	i	i	i	i
c1cn(CCCNc2ncnc3nc[nH]c23)cn1	i	i	i	i	i	39.5
c1ccc2nc3c(nc2c1)[nH]c1ccccc13	nt	nt	55.3	i	nt	i
O=C(Nc1cccnc1)c1ccc(COc2ccccc2Br)o1	i	i	20.7	i	i	i
O=C(Nn1c(=S)[nH]c2ccccc2c1=O)c1ccncc1	i	i	i	i	i	19.5
CSc1cccc(NC(=O)CSc2ccc(C)cc2)c1	i	i	nt	nt	i	nt
O=c1c2[nH]c3cccc(Cl)c3c2ncn1Cc1ccncc1	i	i	22.4	i	i	i
Cc1nn(C(C)C(=O)O)c(=O)c2c1sc1ccccc12 (stereo not given)	i	i	20.6	i	i	i
CCCCC(=O)Nc1ncc(Br)s1	i	i	28.2	i	i	i
CCNC(=O)CSc1nc2cc(OC)c(OC)cc2c(=O)n1CCC1=CCCCC1	nt	nt	i	i	nt	i
CCN1CCN(CCNC(=O)CS(=O)(=O)Cc2nc(-c3ccc(C)cc3)oc2C)CC1	i	64.6	i	i	i	i
O=C(Cn1nc(Cc2ccncc2)c2ccccc2c1=O)N1CCN(C(=O)c2ccco2)CC1	i	i	i	i	i	i
SMILES	FAK inh	PLK1 inh	JNK3 blocker	PKA inh	Plk1 PBD FP	ROCK2 blocker
CC(=O)c1cccc(NC(=O)NCc2cccs2)c1	i	i	i	i	i	19.6
[O-][n+]1c2c(c3c4non(O)c4ccc31)CCCC2	i	i	nt	nt	i	nt
Cc1ccccc1C1CC(c2ccc(Br)cc2)Nc2nc(N)nn21 (stereo not given)	i	i	nt	nt	i	nt
NC(=O)C1=NOC(CNc2ncc(C(F)(F)F)cc2Cl)C1 (stereo not given)	i	i	nt	nt	i	nt
O=C(CCCCCn1c(SCc2ccncc2)nc2ccccc2c1=O)NCc1ccco1	i	i	18.0	i	i	i
O=C1c2ccccc2-c2onc3ccc(Oc4ccccc4)c1c23	36.4	i	nt	nt	i	nt
Nc1ccc2[nH]ncc2c1	nt	nt	i	i	nt	32.3
C=CCn1cnc2c(c1=O)c1nc3ccccc3nc1n2-c1ccc(Cl)cc1	nt	nt	i	i	nt	i
O=C(Oc1cccc2c(=O)[nH]ccc12)c1ccccc1	i	i	i	i	i	18.2
COc1ccc(NC(=O)CSc2nc(N)c(C#N)cc2C#N)cc1	i	61.8	nt	nt	i	nt
Cn1cccc1C(C(=O)NC1CCCCC1)N(C(=O)Cc1cccs1)c1ccc2c(c1)OCCO2 (stereo not given)	nt	nt	i	i	nt	i
COc1cc2c(cc1NC(=O)COC(=O)Cn1cnc3ccccc31)oc1ccccc12	i	i	i	23.7	i	i

From PubChem
